Laboratory results published in PubChem BioAssay (NCI).
Compounds without any hit were thinned out: in the full panel of roughly 83,000, 20% have a hit.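 Cells were grown in 96-well plates and exposed to the test compound at a single concentration for 48 hours; results are reported as percent growth, with values below 10 considered active.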 Values without a mark were called inactive. Calls of active or inactive are those of the source.

Experiments:
Assay in all cases: NCI-60 one-dose screen, 48 h (100 = growth as untreated, 0 = no growth, -100 = all killed)
Conditions in all cases: 10 µM unless noted
NCI-H23 lung = system: NCI-H23 lung
NCI-H226 lung = system: NCI-H226 lung
NCI-H322M lung = system: NCI-H322M lung
HOP-62 NSCLC = system: HOP-62 NSCLC
NCI-H460 lung = system: NCI-H460 lung
HOP-92 NSCLC = system: HOP-92 NSCLC
NCI-H522 lung = system: NCI-H522 lung
A549/ATCC NSCLC = system: A549/ATCC NSCLC
786-0 renal = system: 786-0 renal
COLO 205 colon = system: COLO 205 colon
DU-145 prostate = system: DU-145 prostate
K-562 leukemia = system: K-562 leukemia
MALME-3M melanoma = system: MALME-3M melanoma
MDA-MB-231 breast = system: MDA-MB-231 breast
SF-268 CNS = system: SF-268 CNS
SF-295 CNS = system: SF-295 CNS
SF-539 CNS = system: SF-539 CNS
UACC-257 melanoma = system: UACC-257 melanoma
M14 melanoma = system: M14 melanoma

SMILES	growth (NCI-H23 lung)	growth (NCI-H226 lung)	growth (NCI-H322M lung) [%]	growth (HOP-62 NSCLC)	growth (NCI-H460 lung)	growth (HOP-92 NSCLC)	growth (NCI-H522 lung)	growth (A549/ATCC NSCLC)	growth (786-0 renal) [%]	growth (COLO 205 colon)	growth (DU-145 prostate)	growth (K-562 leukemia)	growth (MALME-3M melanoma)	growth (MDA-MB-231 breast)	growth (SF-268 CNS)	growth (SF-295 CNS)	growth (SF-539 CNS)	growth (UACC-257 melanoma)	growth (M14 melanoma)
CC(N)C(=O)NNc1n[nH]c(=S)n1N (configuration not stated)	100%	97.1%	92	106%	103%	94.6%	98%	102%	95.8	111%	109%	107%	94%	105%	94.2%	94.7%	100%	98.8%	95.2%
O=C1Nc2c(ccc(Cl)c2Cl)/C1=C/c1ccc(O)cc1	86.7%	90.1%	107	86.1%	94.1%	65.7%	64.1%	35.7%	92.3	98.6%	119%	91.9%	108%	88.7%	89.1%	87.6%	98.3%	102%	100%
COc1cc(C2CC(c3cccc(Nc4ccncc4)c3)=NN2c2cc(Cl)cc(Cl)c2)cc(OC)c1OC (configuration not stated)	77.8%	87%	64.2	-29.2% (active)	-68.4% (active)	37.4%	0.35% (active)	17.9%	101	-58.7% (active)	-18.1% (active)	-1.05% (active)	-77.9% (active)	19.8%	42.4%	1.81% (active)	70%	1.77% (active)	96.2%
CCCCCCCCCCCCCCCCCCOc1ccccc1N	87.8%	97.6%	81.7	90.9%	47.6%	78.7%	3.78% (active)	25.5%	25	46.3%	62%	86.6%	102%	24.7%	56.6%	54.3%	20.5%	55.4%	72.9%
O=c1[nH]nc(-c2ccc(Br)cc2)cc1Cc1ccc(O)cc1	98.5%	85.6%	126	109%	103%	51.8%	89.5%	56.7%	103	98.8%	91.5%	81.5%	106%	87.6%	89.8%	107%	102%	106%	107%
COc1cccc2c1C(=O)c1c(O)c3c(c(O)c1C2=O)C[C@@](O)(C(=O)CO)C[C@@H]3O[C@H]1C[C@H](N)[C@@H](O)[C@H](C)O1	-25% (active)	-41.8% (active)	13.6	-18% (active)	1.64% (active)	-26% (active)	-55.2% (active)	-22.5% (active)	12.1	-86.6% (active)	-26.8% (active)	1.44% (active)	-50.7% (active)	1.94% (active)	-15.4% (active)	-16.1% (active)	-23.9% (active)	-49.3% (active)	-47.4% (active)
CN(Cc1ccccc1)c1nc(Cl)c(C2CC(c3ccc(Cl)cc3)=Cc3[nH][nH]c(=O)c32)s1 (configuration not stated)	98.3%	97.1%	110	101%	92.7%	102%	89.7%	107%	89.4	124%	104%	42.5%	104%	113%	92.1%	90.2%	88.1%	102%	107%
COc1cc(OC)cc(C2C3=C(COC3=O)Nc3cc(OC)ccc32)c1 (configuration not stated)	12.1%	-3.11% (active)	50.5	22%	4.2% (active)	52.6%	-40.5% (active)	16.6%	11	-74.1% (active)	-30.2% (active)	11.9%	71.6%	-7.98% (active)	18.1%	10.9%	1.4% (active)	45.5%	3.85% (active)
